From PubChem BioAssay
HT1080 IDH1KD tx: HT-1080 IDH1 knockdown cell toxicity (counter line); 360,000 tested, 2% active; HT-1080 IDH1 knockdown viability, ATP luminescence, 48 h; Potency, µM (top dose mostly 46.1 µM), for inactives: top-dose activity, negative = toxicity, usual class: cytotoxic; AID 686971;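 further: 0% = DMSO wells and -100% = cell-free medium wells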
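CellTiter-Glo luminescence after 48 h compound exposure at 37 degrees C of IDH1-knockdown HT-1080 cells in 5% FBS RPMI. %Activity scaled between DMSO wells and cell-free media wells, with curves fitted and assigned curve classes.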
DT40 TDP1 CPT: DT40-hTDP1 cell growth loss with CPT. chicken DT40 Tdp1-/-;hTDP1 cells + 20 nM CPT, ATP luminescence, 48 h. Potency, µM (doses to about 46.2 µM), inactives show at the highest dose activity change, negative = growth inhibition, hits mostly inhibitors. 420,000 tested, 12% active; further: nearly all actives have a fitted effect of over 55% in size
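Chicken DT40 Tdp1-/- cells stably complemented with human TDP1 were seeded at 400 cells/well in medium containing 20 nM camptothecin, exposed to pin-transferred compounds, and grown at 37 °C for at least 48 hr. Viability was read as ATP luminescence.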
TDP1 cell noCPT: qHTS for Inhibitors of human tyrosyl-DNA phosphodiesterase 1 (TDP1): qHTS in cells in absence of CPT; DT40 Tdp1-/- hTDP1 cells, no CPT, ATP luminescence, 48 h; Potency, µM (titrated, usually from 46.2 µM), inactives show top-dose activity change, negative = growth inhibition, hits mostly inhibitors; 420,000 tested, 15% active; AID 686978, 2013; further: nearly all actives have a fitted effect of over 55% in size
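Cells were dispensed at 400 per well, compounds added by pin tool, plates incubated ≥48 hr at 37 °C, then CellTiter-Glo added for 30 min at room temperature before luminescence reading. Line: DT40 Tdp1-/- complemented with hTDP1; camptothecin omitted.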
KB-3-1 tox: kills parental KB-3-1 adenocarcinoma cells. Potency, µM (series often up to 46.1 µM), hits mostly cytotoxic. KB-3-1 viability, CellTiter-Glo ATP luminescence, 72 h. 400,000 tested, 1.4% active. AID 1347075; further: nearly all actives have a fitted effect of over 60% in size
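Cells are dispensed, compounds pinned in, plates held at 37 °C for 72 h, then CellTiter-Glo is added and luminescence read after 10 minutes. Cell line: parental KB-3-1 in phenol-red-free DMEM, 10% FBS.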
KB-V1 cytotox: kills drug-selected multidrug resistant KB-V1 cells; KB-V1 MDR cells viability, CellTiter-Glo, 72 h; 400,000 tested, 3.4% active; Potency, µM (titrated, usually from 46.1 µM), usual class: cytotoxic; further: nearly all actives have a fitted effect of over 60% in size
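Compound-treated KB-V1 multidrug-resistant cells, 72 h, 37 degrees C; viability by CellTiter-Glo. Fitted qHTS curves give the values.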
HT1080NT lethal: kills 2HG-producing HT-1080-NT fibrosarcoma cells. 360,000 tested, 1.6% active. Potency, µM (doses to about 46.1 µM), without a hit: at the top dose activity, negative = less viability, hits mostly cytotoxic. AID 686970. HT-1080-NT fibrosarcoma viability, CellTiter-Glo ATP luminescence, 48 h;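 further: NT is the 2HG producing partner of a matched IDH1 knockdown line; 0% = DMSO-treated cells and -100% = media-only wells without cells; nearly all actives have a fitted effect of over 55% in size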
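HT-1080-NT fibrosarcoma cells (2HG-overproducing), 750 cells/well in RPMI with 5% FBS, dosed after 2 h and incubated 48 h at 37C. CellTiter-Glo luminescence normalized to DMSO and no-cell wells; concentration-response curves fitted and classed.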
The depositor's hits bear a star; i = inactive; u = inconclusive; x = no result shown; ! = not active in a repeat. Hits are enriched below; roughly 19% of the tested compounds scored in any of these assays. The call rests on the fitted dose curve; in most records, active means well fitted curve in the direction sought with a large enough effect; inconclusive means small, poorly fitted or top-dose-only effect, or another doubt; inactive means no such curve, though single readings can be large; an effect the other way counts as inactive or inconclusive. Unless noted, on the % scale 0 is the no-effect control and ±100 the full control effect; potency means the concentration at half of the fitted maximal effect.

SMILES | HT1080 IDH1KD tx | DT40 TDP1 CPT | TDP1 cell noCPT | KB-3-1 tox | KB-V1 cytotox | HT1080NT lethal
CC(=O)Nc1ccc(OCCCN2CCC(C(O)(c3ccccc3)c3ccccc3)CC2)cc1 | u | u | u | i | i | -24%
Cc1cc(C)c(S(=O)(=O)N2CCCOC2CNC(=O)C(=O)NCc2cccs2)c(C)c1 (stereo not given) | 3% | -2% | -24% | i | 18µM* | -1%
Cc1ccnc(NC(c2ccsc2)c2ccc3ccc(C)nc3c2O)c1 (stereo not given) | 15µM* | 23% | u | i | i | u
Cc1nn(-c2ccccc2)c(C)c1/C=N/NC(=O)CSc1nnc(SCc2ccc(Cl)cc2)s1 | u | u | 15µM* | u | 2.3µM* | -17%
CC(C)[C@H]1COCCS(=O)(=O)N1Cc1ccccc1 | -2% | u | 10µM*! | i | i | 0%
CC(C)(C)OC(=O)N1CCC(c2c(C(=O)N3CCN(c4ncccn4)CC3)cnn2-c2ccc(F)cc2F)CC1 | x | u | u | i | i | x
COc1ccc(C2/C=C\CN(C(=O)c3ccccc3)CC(=O)N2Cc2cccc(F)c2)cc1 (stereo not given) | 0% | u | -64% | i | i | -3%
O=C(CN1CCc2ccccc2C1)Nc1ccccc1F | 15% | -4% | -20% | i | i | 9%
CCN(CC)S(=O)(=O)c1cc(-c2nnc(-c3ccc(Br)cc3)o2)ccc1Cl | -9% | 12µM* | 18µM* | u | i | -13%
O=C(NC1CCCCC1)C(c1ccccc1F)n1c(=O)c(-c2cc3ccccc3[nH]2)nc2ccccc21 (stereo not given) | u | u | 15µM* | u | u | -24%
O=C(NCc1cccc(F)c1)c1cccc2c1C(=O)c1ccc(N3CCOCC3)cc1S2(=O)=O | 5% | u | u | i | i | -6%
COc1ccccc1CN1CCN(C2CCN(C(=O)Nc3ccccc3)CC2)C(=O)C1=O | x | -17% | 3% | i | i | x
O=C(c1[nH]c(C(F)(F)F)nc1-c1ccccc1)N1CCN(C/C=C/c2ccccc2)CC1 | 10% | 5% | -18% | i | i | 21%
CC(=O)c1cc2c(cc1NC(=O)C1CN(C(C)=O)c3ccccc3O1)OCO2 (stereo not given) | 17% | 15µM* | 21µM* | i | u | 8%
Cc1ccc(NC(=O)c2cccc(N3C(=O)C4C5C=CC(C5)C4C3=O)c2)cc1C (stereo not given) | -1% | 23µM* | 21µM* | i | i | 4%
CC1=CC(=NOC(=O)c2cccc([N+](=O)[O-])c2)C=C(C)C1=O | u | 18µM* | 12µM* | i | i | u
CCOP(=O)(c1ccccc1)c1nc(-c2ccccc2C)oc1N1CCCCC1 (stereo not given) | u | 13µM* | 13µM* | u | u | u
CCCNC(=O)c1cc2n(n1)CCCN(Cc1ccc(F)cc1)C2=O | x | 0% | 4% | i | i | x
COc1ccc(C(CC(=O)N2CCCC2)c2c(OC)cc(OC)c3c(-c4ccccc4)cc(=O)oc23)cc1 (stereo not given) | 1% | u | 16µM* | u | i | 0%
Cc1ccc(CNS(=O)(=O)c2ccccc2[N+](=O)[O-])cc1 | 8% | -20% | -6% | i | i | -2%
COc1cc(NC(=O)C2CCCCC2)c(OC)cc1NC(=O)c1ccco1 | 2% | -26% | u | i | i | -5%
Cc1[nH]c(=O)[nH]c(=O)c1S(=O)(=O)Nc1ccc(Br)cc1F | 10% | 0% | 1% | i | i | -1%
CCC(=O)NC(c1ccc(C)cc1)c1cc([N+](=O)[O-])c2cccnc2c1O (stereo not given) | 13µM* | u | 21µM* | u | i | 16µM*
CNCCOc1ccc(Cl)c(Cl)c1 | u | u | 16µM* | i | i | -17%
COc1ccc(SCCN2CC[C@@H](O)CCC2=O)cc1 | -3% | u | -20% | i | i | -1%
CCCCCn1c(=O)[nH]c2cc(C(=O)N3CCN(c4cc(Cl)ccc4C)CC3)ccc2c1=O | x | u | u | i | i | x
COc1ccccc1/C=C/C=N/n1c(C2CCCCC2)n[nH]c1=S | -27% | u | 16µM* | i | u | -10%
COc1ccc(C(=O)N2CC3(CC(c4cccc(NC(=O)COc5ccc(Cl)cc5)c4)=NO3)C[C@@H]2C(N)=O)cc1 (stereo not given in full) | -1% | 21µM* | u | u | i | 7%
Cc1ccc(-n2c(SCC(=O)Nc3cccc(Cl)c3)nc3n[nH]c(C)c3c2=N)cc1 | x | 8.2µM* | 7.3µM* | x | x | x
C#CCN(C[C@@H]1[C@@H](OC(=O)NC2CC2)[C@@H](OC(=O)NC2CC2)CN(C(=O)OC(C)C)N1C(=O)OC(C)C)S(=O)(=O)c1ccc(C)cc1 | -4% | u | 16µM* | i | i | -1%
